{"source": "paper PMC4336329", "about": "(PLoS ONE, 2015)", "note": "Screen size: about 310,000 compounds; about 14,000 (4.5%) showed an effect of 50% or more. The effect is printed as a negative number. Shown is part of a subset that was picked to be rich in strong results.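 Note: peak tail current of the secondary pulse compared with the same well before compound.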"}
{"molecular_target": "human ether-à-go-go-related gene (hERG) potassium channel (human, UniProt Q12809)", "sequence (Q12809 whole entry, looked up)": "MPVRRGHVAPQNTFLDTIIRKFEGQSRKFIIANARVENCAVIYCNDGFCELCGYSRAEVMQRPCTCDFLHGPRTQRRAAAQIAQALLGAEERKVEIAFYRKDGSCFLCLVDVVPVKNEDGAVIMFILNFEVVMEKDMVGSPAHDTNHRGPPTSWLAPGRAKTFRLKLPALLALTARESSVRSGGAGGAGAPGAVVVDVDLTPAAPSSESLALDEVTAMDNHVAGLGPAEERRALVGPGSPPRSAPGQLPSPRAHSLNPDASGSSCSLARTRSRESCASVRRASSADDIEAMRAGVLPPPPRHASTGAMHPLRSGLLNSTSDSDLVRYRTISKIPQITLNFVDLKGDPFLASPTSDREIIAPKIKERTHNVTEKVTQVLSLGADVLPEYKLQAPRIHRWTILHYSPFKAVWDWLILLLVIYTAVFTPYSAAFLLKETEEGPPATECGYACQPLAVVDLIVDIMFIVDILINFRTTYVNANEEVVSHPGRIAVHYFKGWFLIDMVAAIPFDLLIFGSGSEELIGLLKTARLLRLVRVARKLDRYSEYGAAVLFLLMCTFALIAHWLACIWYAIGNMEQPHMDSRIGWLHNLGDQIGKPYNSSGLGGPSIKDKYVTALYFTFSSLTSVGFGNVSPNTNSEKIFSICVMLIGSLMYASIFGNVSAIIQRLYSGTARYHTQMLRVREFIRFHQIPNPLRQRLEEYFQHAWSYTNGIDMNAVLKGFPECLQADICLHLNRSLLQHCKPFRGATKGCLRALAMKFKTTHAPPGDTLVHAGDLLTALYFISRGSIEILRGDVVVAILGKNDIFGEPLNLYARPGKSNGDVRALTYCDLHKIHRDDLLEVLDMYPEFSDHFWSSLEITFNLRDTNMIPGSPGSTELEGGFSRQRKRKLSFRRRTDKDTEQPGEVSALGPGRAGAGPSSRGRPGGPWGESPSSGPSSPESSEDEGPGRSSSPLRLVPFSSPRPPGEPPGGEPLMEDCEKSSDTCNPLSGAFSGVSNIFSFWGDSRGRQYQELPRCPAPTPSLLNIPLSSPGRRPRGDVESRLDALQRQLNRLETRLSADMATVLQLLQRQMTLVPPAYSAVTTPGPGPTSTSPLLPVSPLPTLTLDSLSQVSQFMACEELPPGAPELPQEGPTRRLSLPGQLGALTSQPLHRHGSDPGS", "test": "primary screen, population patch clamp on CHO cells stably expressing hERG; higher = less effect of the substance", "units": {"hERG current change (%, negative = inhibition) at 10uM": "%"}}
{"smiles": "Cl.OC(c1ccccc1)(C1CCCCC1)C(CN1CCOCC1)c1ccccc1", "note": "(stereo not drawn)", "hERG current change (%, negative = inhibition) at 10uM": -12.5}
{"smiles": "COc1ccc(NC(=O)CSc2nnc(-c3ccccc3)n2N)cc1", "hERG current change (%, negative = inhibition) at 10uM": -4.04}
{"smiles": "CC1(C)CC(NC(=O)c2ccc(-c3ccc([N+](=O)[O-])cc3)o2)CC(C)(C)N1", "hERG current change (%, negative = inhibition) at 10uM": -49}
{"smiles": "COc1ccccc1NC(=O)CCS(=O)(=O)c1cc2c(cc1Cl)NC(=O)CO2", "hERG current change (%, negative = inhibition) at 10uM": 1.94}
{"smiles": "Cc1ccc(-c2csc(NC(=O)C[n+]3cc(-c4ccc(C)cc4)n4c3CCC4)n2)cc1.[Cl-]", "hERG current change (%, negative = inhibition) at 10uM": -72.5}
{"smiles": "CCCCc1ncc(CN2CCC(n3nccc3NC(=O)c3ccccc3Cl)CC2)[nH]1", "hERG current change (%, negative = inhibition) at 10uM": -40.3}
{"smiles": "CN(Cc1ccccc1)C(=O)c1ccc(NC(=O)Cc2cccc(NC(=O)C3CCN(C(=O)C4CCCCC4)CC3)c2)cc1", "hERG current change (%, negative = inhibition) at 10uM": 8.47}
{"smiles": "O=C(CCCc1ccccc1)NCCS(=O)(=O)N1CCN(c2ccccc2F)CC1", "hERG current change (%, negative = inhibition) at 10uM": -18.5}
{"smiles": "COc1ccccc1N1CCN(C2CCN(C(=O)c3cccs3)CC2)CC1", "hERG current change (%, negative = inhibition) at 10uM": -38.2}
{"smiles": "O=C(Nc1ccc2nn(-c3ccccc3)nc2c1)c1ccco1", "hERG current change (%, negative = inhibition) at 10uM": 7.51}
{"smiles": "COc1ccc(NCc2ccsc2)cc1", "hERG current change (%, negative = inhibition) at 10uM": 2.52}
{"smiles": "C#CCN1CCN(c2cccc(C(F)(F)F)c2)CC1", "hERG current change (%, negative = inhibition) at 10uM": 8.78}
{"smiles": "Cc1nonc1NC(=O)CSc1nc2ccc(Cl)cc2[nH]1", "hERG current change (%, negative = inhibition) at 10uM": 3.09}
{"smiles": "CN1/C(=C/c2cccc[n+]2C)Sc2ccccc21.[I-]", "hERG current change (%, negative = inhibition) at 10uM": -22.7}
{"smiles": "C=CCn1c(SCC(N)=O)nc2nc3c(cc2c1=O)COC(C)(C)C3", "hERG current change (%, negative = inhibition) at 10uM": 4.77}
{"smiles": "O=C(Cn1nc(-c2ccccc2)ccc1=O)NCCN1CCN(c2cccc(Cl)c2)CC1", "hERG current change (%, negative = inhibition) at 10uM": -24.4}
{"smiles": "COc1ccc(N2CCN(CCCNC(=O)C(=O)c3c(C)[nH]c4ccccc34)CC2)cc1", "hERG current change (%, negative = inhibition) at 10uM": -53.3}
{"smiles": "O=C(Nc1ccccc1N1CCN(C(=O)c2ccccc2)CC1)c1cc2ccccc2o1", "hERG current change (%, negative = inhibition) at 10uM": 9.86}
{"smiles": "Cn1c(C(=O)NCCN2CCN(c3ccccc3F)CC2)cc2c(=O)n(C)c3ccccc3c21", "hERG current change (%, negative = inhibition) at 10uM": -4.62}
{"smiles": "CN1CCN(C(=O)/C(=C/c2cccc([N+](=O)[O-])c2)NC(=O)c2ccccc2)CC1", "hERG current change (%, negative = inhibition) at 10uM": -72.6}
{"smiles": "Cc1cc(-n2cnnn2)cc(C)c1S(=O)(=O)NCCOc1ccccc1", "hERG current change (%, negative = inhibition) at 10uM": -38.5}
{"smiles": "Fc1ccc(-n2c(-c3ccc4ccccc4n3)n[nH]c2=S)cc1Cl", "hERG current change (%, negative = inhibition) at 10uM": 31}
{"smiles": "O=C(Nc1ccccc1N1CCN(c2ccccc2)CC1)c1ccccc1F", "hERG current change (%, negative = inhibition) at 10uM": 8.96}
{"smiles": "Cc1ccc(/C(N)=N/OC(=O)C(C)c2ccc([N+](=O)[O-])cc2)cc1", "note": "(stereo not drawn)", "hERG current change (%, negative = inhibition) at 10uM": -4.62}
{"smiles": "CCOC(=O)C1CCN(c2nc3ccccc3nc2C(C#N)C(=O)OCCOC)CC1", "note": "(stereo not drawn)", "hERG current change (%, negative = inhibition) at 10uM": -27.4}
{"smiles": "CCOC(=O)C1CCN(C(=O)c2ccc(OC3CCN(C(=O)CCOC)CC3)cc2)CC1", "hERG current change (%, negative = inhibition) at 10uM": 8.91}
{"smiles": "COc1ccc(NC2CCCN(C(=O)c3cccc(C)n3)C2)cc1OC", "note": "(stereo not drawn)", "hERG current change (%, negative = inhibition) at 10uM": 18.5}
{"smiles": "COCCC(=O)N1CCC(Oc2ccc(C(=O)N3CCC(N(C)C)C3)cc2)CC1", "note": "(stereo not drawn)", "hERG current change (%, negative = inhibition) at 10uM": 20.7}
{"smiles": "Cc1cc(C)c2nc(C)cc(Nc3ccc(C(=O)N4CCOCC4)cc3)c2c1", "hERG current change (%, negative = inhibition) at 10uM": -43.8}
{"smiles": "CCOc1ccc(Nc2oc(-c3ccc(Cl)cc3)nc2C#N)cc1", "hERG current change (%, negative = inhibition) at 10uM": 9.08}
{"smiles": "Cc1oc(-c2cccs2)nc1CN1CCC(C(=O)N2CCCC2)CC1", "hERG current change (%, negative = inhibition) at 10uM": -11.2}
{"smiles": "Cc1cccc(OCCCCn2c(CO)nc3ccccc32)c1", "hERG current change (%, negative = inhibition) at 10uM": -5.5}
{"smiles": "CCS(=O)(=O)c1ccc2oc(Nc3ccc(OC)c(OC)c3)nc2c1", "hERG current change (%, negative = inhibition) at 10uM": 8.05}
{"smiles": "O=C(N/N=C/c1ccc([N+](=O)[O-])cc1)c1cccnc1", "hERG current change (%, negative = inhibition) at 10uM": 0.658}
{"smiles": "COc1ccccc1CN1CC(C(=O)N2CCN(c3ccc(F)cc3)CC2)CC1=O", "note": "(stereo not drawn)", "hERG current change (%, negative = inhibition) at 10uM": -43}
{"smiles": "C=CCCC(=O)NC1CC(C)(C)Cc2c1cnn2-c1cccc(F)c1", "note": "(stereo not drawn)", "hERG current change (%, negative = inhibition) at 10uM": -68.4}
{"smiles": "CN1CCNC(=O)C1CC(=O)NCCc1ccccc1F", "note": "(stereo not drawn)", "hERG current change (%, negative = inhibition) at 10uM": 13.4}
{"smiles": "CC[n+]1ccccc1/C=C/Nc1ccccc1.[I-]", "hERG current change (%, negative = inhibition) at 10uM": -44.7}
{"smiles": "COc1ccc(-n2cc(CN(C)C(C)c3ccncn3)c(-c3cccc(F)c3)n2)cc1", "note": "(stereo not drawn)", "hERG current change (%, negative = inhibition) at 10uM": -39.9}
{"smiles": "O=C(O)c1cc(C(F)(F)F)nc2ccccc12", "hERG current change (%, negative = inhibition) at 10uM": 3.92}
{"smiles": "CNC(=O)c1ccsc1NC(=O)C1CCN(S(=O)(=O)c2cccs2)CC1", "hERG current change (%, negative = inhibition) at 10uM": -55.1}
{"smiles": "CN1CCN(Cc2ccc(Sc3ccc(Cl)cc3)c([N+](=O)[O-])c2)CC1", "hERG current change (%, negative = inhibition) at 10uM": -80.4}
{"smiles": "O=C(Nc1ccccc1N1CCCC1)C1CC(=O)N(Cc2ccccc2)C1", "note": "(stereo not drawn)", "hERG current change (%, negative = inhibition) at 10uM": -44.4}
{"smiles": "COc1cccc(CC(NC(C)=O)C(=O)NC2CCN(c3c(Cc4ccccc4)c(C)nc4ncnn34)CC2)c1", "note": "(stereo not drawn)", "hERG current change (%, negative = inhibition) at 10uM": -0.458}
{"smiles": "Cc1ccc(S(=O)(=O)c2cc3c(=O)n4cccc(C)c4nc3n(CC3CCCO3)c2=N)cc1C", "note": "(stereo not drawn)", "hERG current change (%, negative = inhibition) at 10uM": 2.35}
{"smiles": "Cc1cc(C)cc(C(=O)Nc2cccc(NC(=O)c3ccco3)c2)c1", "hERG current change (%, negative = inhibition) at 10uM": -14.2}
{"smiles": "CCN(CC)CCCn1c(SCC(=O)Nc2cccc(F)c2)nnc1-c1ccoc1C", "hERG current change (%, negative = inhibition) at 10uM": -68.2}
{"smiles": "COc1ccc(CN(C(=O)c2ccco2)C2CCS(=O)(=O)C2)cc1", "note": "(stereo not drawn)", "hERG current change (%, negative = inhibition) at 10uM": -1.27}
{"smiles": "COc1ccccc1N1CCN(C2CCN(S(=O)(=O)c3ccc(C)cc3)CC2)CC1", "hERG current change (%, negative = inhibition) at 10uM": -36.4}
{"smiles": "Cn1c(=O)cc(SCC(=O)NCCN2CCN(c3ccccc3F)CC2)c2cc(Cl)ccc21", "hERG current change (%, negative = inhibition) at 10uM": -54.1}
{"smiles": "CCC(Cc1ccccc1)NC(=O)/C=C/c1ccco1", "note": "(stereo not drawn)", "hERG current change (%, negative = inhibition) at 10uM": 9.2}
{"smiles": "Cc1ccccc1-n1ncc2c1CC(C)(C)CC2NC(=O)CSc1ccncc1", "note": "(stereo not drawn)", "hERG current change (%, negative = inhibition) at 10uM": -8.26}
{"smiles": "CN1CCc2c(sc(N)c2C(=O)O)C1", "hERG current change (%, negative = inhibition) at 10uM": 20.8}
{"smiles": "COc1cccc(OC)c1OCC(O)CN1CCN(c2ccccc2)CC1.Cl", "note": "(stereo not drawn)", "hERG current change (%, negative = inhibition) at 10uM": -33.3}
{"smiles": "CCOc1ccc(C(=O)N2CCN(c3cccc(Cl)c3)CC2)cc1", "hERG current change (%, negative = inhibition) at 10uM": -73.7}
{"smiles": "COc1ccc(Nc2nc(N)nc(CSC(=S)N3CCN(c4ccccc4)CC3)n2)cc1", "hERG current change (%, negative = inhibition) at 10uM": 14.1}
{"smiles": "Cc1ccc(NC(=O)CS(=O)(=O)c2cn(CC(=O)N3CCOCC3)c3ccccc23)cc1", "hERG current change (%, negative = inhibition) at 10uM": -0.0981}
